# In PubChem BioAssay AID1159580 (chemical genetic matrix, 2015):
# The campaign covered roughly 5,500 compounds. About 2,000 (36%) were called active. About 18% were inconclusive and are not listed. This is one part of the list. A number with no mark means an inactive call. Rule as the data show it: active = normalized growth mostly below about 0.91 (no sharp cut-off); inconclusive = no clear call, values can overlap the other calls; inactive = mostly above about 0.92.
# Assay: chemical genetic growth profiling, strain panel (AID 1159580);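 also: tested at 20 µM; growth read once vehicle control cultures reached saturation at 30 °C; 1 = growth at the plate median or of vehicle wells; lower values mean less growth of the strain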
# Settings: S. cerevisiae deletion strains, growth OD
compound,measurement,setting,value
Oc1c(Cl)cc(Cl)cc1Sc1cc(Cl)cc(Cl)c1O,normalized growth,"locus YJR066W, strain TOR1, hits give low values",0.00096 (active)
same,normalized growth,"locus YJR075W, strain HOC1, hits give low values",0.962
same,normalized growth,"locus YKL009W, strain mrt4, hits give low values",0.956
same,normalized growth,"locus YKL068W, hits give low values",0.978
same,normalized growth,"locus YKL085W, strain MDH1 (second series), hits give low values",0.973
same,normalized growth,"locus YKL085W, strain MDH1, hits give low values",0.973
same,normalized growth,"locus YKL160W, strain elf1, hits give low values",0.0607 (active)
same,normalized growth,"locus YKR001C, strain vps1, hits give low values",1.01
same,normalized growth,"locus YKR026C, strain gcn3, hits give low values",0.0616 (active)
same,normalized growth,"locus YKR091W, strain srl3, hits give low values",0.0572 (active)
same,normalized growth,"locus YLL001W, strain dnm1, hits give low values",0.0641 (active)
same,normalized growth,"locus YLL026W, hits give low values",0.0559 (active)
same,normalized growth,"locus YLL041C, strain sdh2, hits give low values",0.0561 (active)
same,normalized growth,"locus YLR027C, strain aat2, hits give low values",0.0575 (active)
same,normalized growth,"locus YLR039C, strain RIC1, hits give low values",0.945
same,normalized growth,"locus YLR058C, strain SHM2, hits give low values",0.984
same,normalized growth,"locus YLR102C, strain apc9, hits give low values",0.962
same,normalized growth,"locus YLR113W, strain HOG1, hits give low values",0.152 (active)
same,normalized growth,"locus YLR221C, strain rsa3, hits give low values",0.0589 (active)
same,normalized growth,"locus YLR258W, strain gsy2, hits give low values",0.0608 (active)
same,normalized growth,"locus YLR262C, strain YPT6 (second series), hits give low values",0.0722 (active)
same,normalized growth,"locus YLR262C, strain YPT6, hits give low values",1
same,normalized growth,"locus YLR268W, strain sec22, hits give low values",0.976
same,normalized growth,"locus YLR320W, strain mms22, hits give low values",0.0755 (active)
same,normalized growth,"locus YLR330W, strain CHS5, hits give low values",0.995
same,normalized growth,"locus YLR342W, strain FKS1 (second series), hits give low values",1.05
same,normalized growth,"locus YLR342W, strain FKS1, hits give low values",0.0628 (active)
same,normalized growth,"locus YLR357W, strain rsc2, hits give low values",0.119 (active)
same,normalized growth,"locus YLR370C, strain arc18, hits give low values",0.0603 (active)
same,normalized growth,"locus YLR371W, strain rom2, hits give low values",0.994
same,normalized growth,"locus YLR384C, strain iki3, hits give low values",0.0584 (active)
same,normalized growth,"locus YLR418C, strain cdc73, hits give low values",0.979
same,normalized growth,"locus YML016C, strain PPZ1, hits give low values",0.991
same,normalized growth,"locus YML032C, strain rad52, hits give low values",0.986
same,normalized growth,"locus YML120C, strain ndi1, hits give low values",0.0563 (active)
same,normalized growth,"locus YML124C, strain tub3, hits give low values",0.989
same,normalized growth,"locus YMR058W, strain fet3, hits give low values",0.0603 (active)
same,normalized growth,"locus YMR078C, strain ctf18, hits give low values",0.989
same,normalized growth,"locus YMR125W, strain sto1, hits give low values",0.0858 (active)
same,normalized growth,"locus YMR129W, hits give low values",0.0578 (active)
same,normalized growth,"locus YMR205C, strain PFK2, hits give low values",0.0864 (active)
same,normalized growth,"locus YMR223W, strain ubp8, hits give low values",0.991
same,normalized growth,"locus YMR231W, strain pep5, hits give low values",0.0649 (active)
same,normalized growth,"locus YMR307W, strain GAS1, hits give low values",1.17
same,normalized growth,"locus YNL067W, strain RPL9B, hits give low values",0.941
same,normalized growth,"locus YNL071W, strain lat1, hits give low values",0.0603 (active)
same,normalized growth,"locus YNL183C, strain NPR1, hits give low values",-0.00055 (active)
same,normalized growth,"locus YNL209W, strain ssb2, hits give low values",0.0572 (active)
same,normalized growth,"locus YNL233W, strain BNI4, hits give low values",0.966
same,normalized growth,"locus YNL248C, strain rpa49, hits give low values",0.0762 (active)
same,normalized growth,"locus YNL250W, strain rad50, hits give low values",0.98
same,normalized growth,"locus YNL271C, strain bni1, hits give low values",0.996
same,normalized growth,"locus YNL298W, strain CLA4, hits give low values",0.967
same,normalized growth,"locus YNL307C, strain MCK1, hits give low values",0.975
same,normalized growth,"locus YNL322C, strain KRE1 (second series), hits give low values",0.0643 (active)
same,normalized growth,"locus YNR049C, strain mso1, hits give low values",0.0565 (active)
same,normalized growth,"locus YNR052C, strain pop2, hits give low values",0.982
same,normalized growth,"locus YOL006C, strain TOP1, hits give low values",0.921
same,normalized growth,"locus YOL012C, strain htz1",0.709
same,normalized growth,"locus YOL147C, strain pex11, hits give low values",0.975
same,normalized growth,"locus YOR001W, strain rrp6, hits give low values",0.0689 (active)
same,normalized growth,"locus YOR061W, strain CKA2, hits give low values",0.994
same,normalized growth,"locus YOR069W, strain VPS5, hits give low values",0.989
same,normalized growth,"locus YOR070C, strain gyp1, hits give low values",0.0566 (active)
same,normalized growth,"locus YOR080W, strain dia2, hits give low values",0.0627 (active)
same,normalized growth,"locus YOR083W, strain WHI5, hits give low values",0.0603 (active)
same,normalized growth,"locus YOR106W, strain vam3, hits give low values",0.0687 (active)
same,normalized growth,"locus YOR136W, strain idh2, hits give low values",0.978
same,normalized growth,"locus YOR144C, strain elg1, hits give low values",0.993
same,normalized growth,"locus YOR184W, strain ser1, hits give low values",0.979
same,normalized growth,"locus YOR231W, strain MKK1, hits give low values",0.118 (active)
same,normalized growth,"locus YOR265W, strain rbl2, hits give low values",0.0558 (active)
same,normalized growth,"locus YOR270C, strain vph1, hits give low values",0.113 (active)
same,normalized growth,"locus YOR290C, strain snf2, hits give low values",0.0666 (active)
same,normalized growth,"locus YOR316C, strain cot1, hits give low values",0.97
same,normalized growth,"locus YPL051W, strain arl3, hits give low values",0.0608 (active)
same,normalized growth,"locus YPL055C, strain LGE1, hits give low values",0.973
same,normalized growth,"locus YPL078C, strain atp4, hits give low values",0.0682 (active)
same,normalized growth,"locus YPL106C, strain sse1, hits give low values",0.111 (active)
same,normalized growth,"locus YPL240C, strain hsp82, hits give low values",0.0577 (active)
same,normalized growth,"locus YPL241C, strain CIN2, hits give low values",0.984
same,normalized growth,"locus YPL256C, strain CLN2, hits give low values",0.147 (active)
same,normalized growth,"locus YPR119W, strain clb2, hits give low values",0.985
same,normalized growth,"locus YPR141C, strain kar3, hits give low values",0.979
same,normalized growth,"locus YPR163C, strain tif3, hits give low values",0.983
same,normalized growth,"locus YPR167C, strain met16, hits give low values",0.986
same,normalized growth,"strain wtn01, hits give low values",0.995
